# Compound activity from PubChem.
# This excerpt belongs to a sample that is enriched for hits.
# Dicer inh: blocks human Dicer maturation of pre-miR-21 | Q9UPY3 | cat-ELCCA pre-miR-21 Dicer processing, chemiluminescence; active compounds read high | z-score at 25 µM | 47,000 tested, 6% active | AID 1347074; in the data active = z-score above about 3, passing the limit was not always enough;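 also: plate controls were vehicle for no effect and no enzyme for full effect; higher signal means more uncleaved substrate so more Dicer inhibition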
# * marks the source's active call; other numbers are inactive results.
SMILES,Dicer inh
CCOC(=O)c1sc2sc(C(=O)OCC)c(C)c2c1C,8.1
CCN(CC)c1ccc(C2Nc3ccccc3NC3=C2C(=O)CC(C)(C)C3)cc1 (stereo not given),0.38
CC12N=NCC1C(=O)N(c1ccccc1F)C2=O (stereo not given),1.7
O=c1[nH]nc(Cc2ccccc2)c2ccccc12,4*
CCOC(=O)CN(C(=O)COc1nc(-c2ccccc2)cc(C)c1C#N)c1cccc(OC)c1,0.12
CC1CC(C)CN(c2nc3nonc3nc2N2CC(C)CC(C)C2)C1 (stereo not given),2.2
NC(=O)c1nn2c(c1Br)NC(c1ccccc1)CC2C(F)(F)F (stereo not given),3.8*
COC(=O)C1=C(Nc2ccc(OC(=O)c3ccccc3Cl)cc2)CSC1,-1.5
c1ccc(-c2nc3c4ccccc4ccn3c2CN2CCOCC2)cc1,-0.15
CCCc1c(OCCCOc2ccc3c(=O)c(-c4ccccc4)coc3c2)ccc(C(C)=O)c1O,-1.3
O=C(CSc1n[nH]c(C(F)(F)F)n1)c1ccccc1,-1.1
Brc1ccc(C2Nc3cccc4cccc(c34)N2)cc1,5*
COc1cc2nc(NC(C)=O)sc(=O)c2cc1OC,3.6*
Oc1ccc(/C=N/NC(=S)NC2CC3CCC2C3)cc1 (stereo not given),24*
CCOC(=O)CSc1nc2sc3c(c2c(=O)n1-c1ccccc1)CCN(C)C3,2.5
CC1=CC(C)(C)N(C(=O)NC2CCCCC2)c2ccccc21,0.52
c1ccc(-c2cn3c(n2)COc2ccccc2-3)cc1,-1.4
NC(N)=NC(N)=Nc1ccc(Cl)cc1C(=O)c1ccccc1,-0.61
CCCSc1ccc2c3c(cccc13)C(=O)N(c1ccccc1)C2=O,-1.1
Cc1c(Br)sc2sc(-c3ccn(C)n3)c(C)c12,2.2
Cc1ccc(-c2nnc(NC3CCCCC3)c3ccccc23)cc1S(=O)(=O)NCC1CCCO1 (stereo not given),-0.59
CC(=O)/C(C=NC1CCCCNC1=O)=C(\C)O (stereo not given),-0.52
Cc1c(-c2ccc(Cl)cc2)nc(N)c(C#N)c1-c1ccco1,0.75
Cn1c(=O)c2c3nc4ccc(Cl)cc4cc3c(=O)n(C)c2n(C)c1=O,-0.71
C=CCc1c(C)nc(SC)nc1Nc1ccc(C)cc1,5.7*
SMILES,Dicer inh
COCCN1C(=O)C(=O)/C(=C(\O)c2ccc3c(c2)CC(C)O3)C12C(=O)N(C)c1ccccc12 (stereo not given),0.81
O=C(Nc1ccc(OC(F)(F)F)cc1)Nc1ccc(C2=NCCO2)cc1,8.6
Cc1ccc(Nc2nc(C)cc(C)c2C#N)cc1,2.9
O=[N+]([O-])c1ccsc1Sc1ccc(C(F)(F)F)cn1,-0.18
COc1ccc(/C(O)=C2\C(=O)C(=O)N(Cc3cccnc3)C2c2ccc(OC)c(OC)c2)cc1 (stereo not given),-0.5
O=S(=O)(NCc1cc(F)cc2c1OCOC2)c1cc(S(=O)(=O)c2ccccc2)cs1,-1.5
COc1ccc(OC)c(C2N=C(N)Nc3nc4ccccc4n32)c1 (stereo not given),-1.2
CC(C)n1c(C(O)c2cccc3ccccc23)nc2ccccc21 (stereo not given),0.93
C(=N\Nc1cc(-c2ccccc2)nc2ncnn12)/c1ccc2c(c1)OCO2,-0.77
Clc1ccccc1CN1CCN(CC2CC=CCC2)CC1 (stereo not given),1.7
O=C(Nc1cc(Cl)c(-n2cccc2)cc1Cl)c1ccc(C(F)(F)F)cc1,-0.91
CN(C(=O)c1ccc(F)cc1)c1nc(-c2ccc(Cl)s2)cs1,0.21
O=C1CCCC2=C1C(c1ccc(Cl)cc1)c1c([nH]c(=O)[nH]c1=O)N2 (stereo not given),-1.8
O=C(O)CC1=C(c2ccccc2)CCC1=O,-2.1
CC1=C(C(=O)OCCOC(C)C)C(c2ccccc2Br)C2=C(CC(C)(C)CC2=O)N1 (stereo not given),0.11
C=CCN1C(=O)C2(/C(=C(/O)c3ccc(OC)cc3)C(=O)C(=O)N2CCCN(C)C)c2ccccc21 (stereo not given),3.6*
COC(=O)C1CCN(C(=O)C2c3ccccc3Oc3ccccc32)CC1,5*
COC(=O)C(=NNc1cc(C(F)(F)F)ccc1OCC(F)(F)F)C(=O)OC,-0.07
CCCCCN=C1NS(=O)(=O)c2ccccc21,0.71
CC1=C(C(=O)OCC(C)C)C(c2ccc(O)cc2)C2=C(CC(c3cccs3)CC2=O)N1 (stereo not given),1.6
Cc1ccc(-c2cc(O)cc3sc(=O)oc23)cc1Cl,5.3*
CCOC(=O)c1cc(-n2c(C)ccc2C)ccc1N1CCCCC1,0.63
Cc1ccc(-c2n[nH]c(=S)c3ccccc23)cc1S(=O)(=O)N1CCN(C)CC1,0.77
CCSc1ccsc1C1C(C#N)=C(N)N(c2cccnc2)C2=C1C(=O)CC(c1ccccc1)C2 (stereo not given),0.14
O=C1c2cccc3c(N4CCOCC4)ccc(c23)C(=O)N1c1cccc(O)c1,0.21
SMILES,Dicer inh
Cc1ccc(NC(=S)NC(C)(C)C)cc1F,3*
O=C1Nc2ccccc2/C1=C\c1ccccc1N1CCN(Cc2ccccc2)CC1,-0.17
OCn1nnn(-c2ccccc2)c1=S,0.35
CC1(C)CC(=O)C2=C(C1)NC1=C(C(=O)CC(C)(C)C1)C2c1ccccc1,-0.35
CCOC(=O)c1ccc2nc(C(F)(F)F)nc(N3CCCCC3)c2c1,-1.5
CCOC(=O)c1cnc2c(-c3ccccc3)c(C(F)(F)F)sc2c1N1CCCC1,-0.49
COc1ccc(C(O)c2nccn2C)cc1OC (stereo not given),3.5*
N=C(N)c1ccc(Cl)cc1,3.7*
Cc1ccc(CNc2ccc(N3CCOCC3)c(Cl)c2)s1,1.4
O=C(Oc1ccc(Cl)cc1Cl)c1cc(-c2ccccc2)c(C(F)(F)F)s1,1.9
CCOC(=O)c1c(NC(=O)c2cccs2)sc(C(=O)Nc2ccc3c(c2)OCO3)c1C,0.23
Nc1ccccc1Sc1nc2cc(Cl)ccc2s1,-1.3
Cc1nc(N2CCCCC2)c(C#N)c(C)c1[N+](=O)[O-],4.5*
COc1ccc(C(=O)CC(=O)c2cc(Cl)ccc2O)cc1OC,-0.7
C#CCOc1ccc(C2C3=C(CC(C)(C)CC3=O)NC3=C2C(=O)CC(C)(C)C3)cc1,-1.7
CCCC(=O)N(c1ccc2oc(=O)sc2c1)S(=O)(=O)c1ccc(C(=O)O)cc1,-0.07
S=C1C=C(N2CCCCC2)CC(c2cccs2)S1 (stereo not given),4.9*
Cc1ccsc1CNCCSc1nnnn1C,0.36
